PubChem BioAssay AID1851 (National Center for Advancing Translational Sciences (NCATS), 2009)
Hit rate of the full screen: of about 16,000 compounds, about 2,600 (16%) were called active. Inconclusive results (about 20%) are left out. The call rests on the fitted dose curve; in most records, active means well fitted curve in the direction sought with a large enough effect; inconclusive means small, poorly fitted or top-dose-only effect, or effect the other way; inactive means no such curve, though single readings can be large or run the other way. A selection follows. Numbered stars: 1 amine (or outer) side, 2 acyl side, 3 side chain; on linkers, the order of the positions; unused ones are H or OH. Bridge positions count the residues as written; N and C are the ends. Square brackets hold non-standard residues; d marks the D form. Peptide text beside a SMILES is read from it. I, II: the chains in the order shown. Actinocin(9to1) = Cc1c2oc3c(C)ccc(C(=O)[*:1])c3nc-2c(C(=O)[*:2])c(N)c1=O; aThr = C[C@H](O)[C@H](N)C(=O)O; NMeV = CN[C@H](C(=O)O)C(C)C; Sar = CNCC(=O)O

biological target: Cytochrome P450 2D6 (Homo sapiens) (UniProt P10635); assay: Cytochrome panel assay with activity outcomes; conditions: recombinant CYP, pro-luciferin dealkylation, luminescence, p450-cyp2d6; series mostly up to 57.1 µM
On the % scale 0 is the no-effect control and ±100 the full control effect.

Cytochrome P450 2D6 (Homo sapiens), sequence (P10635 whole entry, looked up): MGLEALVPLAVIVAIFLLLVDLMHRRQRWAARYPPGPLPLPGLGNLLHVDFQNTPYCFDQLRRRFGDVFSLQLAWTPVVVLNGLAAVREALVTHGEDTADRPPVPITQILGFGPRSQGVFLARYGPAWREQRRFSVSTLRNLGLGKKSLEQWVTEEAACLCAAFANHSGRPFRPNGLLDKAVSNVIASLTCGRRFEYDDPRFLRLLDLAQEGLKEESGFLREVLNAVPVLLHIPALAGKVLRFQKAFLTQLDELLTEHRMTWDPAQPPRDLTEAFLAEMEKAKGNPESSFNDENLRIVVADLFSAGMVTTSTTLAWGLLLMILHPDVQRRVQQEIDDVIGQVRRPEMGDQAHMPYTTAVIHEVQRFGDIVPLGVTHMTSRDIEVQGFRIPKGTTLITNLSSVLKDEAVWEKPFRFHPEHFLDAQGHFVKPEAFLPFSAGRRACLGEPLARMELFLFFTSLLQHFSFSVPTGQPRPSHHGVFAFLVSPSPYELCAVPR

Compound | AC50 | activity, negative = inhibition
CC(C)Cc1ccc([C@H](C)C(=O)O)cc1 | inactive | 
C=CCn1c(SCC(=O)N2CCc3ccccc3C2)nc2ccccc2c1=O | 15.8 µM (active) | 
Cc1[nH]nc(Nc2ccccc2)c1[N+](=O)[O-] | 10 µM (active) | 
CC1(C)O[C@H]2[C@@H](c3[nH]nc4c(=O)[nH]c(=O)[nH]c34)OC[C@H]2O1 |  | 17% [at 11.4 µM] (inactive)
CC(=O)C1=NOC(CNC(=O)c2c(-c3ccccc3Cl)noc2C)C1 (centres undefined) | inactive | 
CC(Oc1ccccc1)c1ccnn1S(=O)(=O)c1ccccc1 (centres undefined) | inactive | 
O=S(=O)(c1ccccc1)c1cnc(-c2cccnc2)nc1-c1ccc(Cl)cc1Cl | inactive | 
Cc1ccc(CS(=O)(=O)CCC(=O)N2CCOCC2)cc1 | inactive | 
O=C(c1cnccn1)N1CCC2(CC1)CN(c1ccccn1)C2 | inactive | 
CC(=O)N1CCC2(CC1)CCN(c1ccc(-c3ccccc3)cc1)CC2 | inactive | 
NCCCCNCCCN | inactive | 
COC(=O)[C@@]1(Cc2ccc(F)cc2)[C@H]2c3cc(C(=O)N4CCCC4)n(Cc4cccc5ccccc45)c3C[C@H]2CN1C(=O)c1ccccc1 | inactive | 
O=c1nc(-c2ccccc2)cn[nH]1 | inactive | 
CN(C)c1ccccc1CN1CCCN(Cc2ccccc2N(C)C)C1c1ccncc1 | 1.26 µM (active) | 
c1cncc(-c2cccnc2)c1 | inactive | 
Cn1c(=O)c2[nH]c(CCCCc3nc4c([nH]3)c(=O)n(C)c(=S)n4C)nc2n(C)c1=S |  | -8.04% [at 11.4 µM] (inactive)
CC(=O)c1ccc(OC(=O)C2c3ccccc3Oc3ccccc32)cc1 | inactive | 
CCc1ccc(NC(=O)Cn2nc(C(F)(F)F)c3c2CCC3)cc1 | inactive | 
O=C1NCCc2c1[nH]c1ccccc21 | inactive | 
Fc1ccc(CN(C2=NCCN2)c2c(Cl)cccc2Cl)cc1 | 1.26 µM (active) | 
N[C@@]1(C(=O)O)CN[C@H](C(=O)O)C1 | inactive | 
c1ccc(C[n+]2cccc(-c3cc4ccccc4[nH]3)c2)cc1 | 1.26 µM (active) | 
Cc1noc(C)c1-c1cncnc1NCCN1CCOCC1 | inactive | 
COc1nc(C)nc(Cl)c1NC1=NCCN1 | inactive | 
CCN(CC)C(=O)Cn1cnc([N+](=O)[O-])n1 | inactive | 
CCOC(=O)c1cnc2c(cnn2CC)c1NN=C(C)C | inactive | 
O=C(CC(NS(=O)(=O)c1ccc(Cl)cc1)c1ccco1)NCc1ccco1 (centres undefined) | 5.62 µM (active) | 

Compound | AC50 | activity, negative = inhibition
Cc1c2oc3c(C)ccc(C(=O)N[C@@H]4C(=O)N[C@@H](C(C)C)C(=O)N5CCC[C@@H]5C(=O)N(C)CC(=O)N(C)[C@@H](C(C)C)C(=O)O[C@H]4C)c3nc-2c(C(=O)N[C@@H]2C(=O)N[C@@H](C(C)C)C(=O)N3CCC[C@@H]3C(=O)N(C)CC(=O)N(C)[C@@H](C(C)C)C(=O)O[C@H]2C)c(N)c1=O (I: [aThr]V[dP][Sar][NMeV] / II: [aThr]V[dP][Sar][NMeV]; ester I:1-I:C, II:1-II:C; linker I:N-II:N via Actinocin(9to1)) | inactive | 
Fc1cc(Br)ccc1NC(=S)NCCc1ccccc1 | 20 µM (active) | 
O=C(O)Cc1nn(Cc2ccc(Br)cc2F)c(=O)c2ccccc12 | inactive | 
CN(Cc1ccco1)c1nc(-c2ccccc2C(F)(F)F)nc2ccccc12 | 7.94 µM (active) | 
S=C(Nc1ccc2c(c1)Cc1ccccc1-2)Nc1ccc2c(c1)Cc1ccccc1-2 |  | 1.03% [at 11.4 µM] (inactive)
Cc1c(CC(C)(C)C(=O)O)n(Cc2ccc(Cl)cc2)c2ccc(F)cc12 | inactive | 
O=c1c(-c2ccc(Cl)cc2)nc2cnc(N3CCNCC3)nc2n1Cc1ccc(F)cc1 | inactive | 
COc1ccccc1-c1nc(NC2CC2)c2ccccc2n1 | 20 µM (active) | 
C[N+](C)(N)Cc1csc(-c2ccc(Cl)cc2)n1 |  | -18.9% [at 11.4 µM] (inactive)
COc1cc(O)c2c(O)c3c(c4c2c1[C@@]1(C4)C(C)=CCCC1(C)C)[C@H](O)[C@@]1(O)CC(=O)C(C(N)=O)=C(O)[C@]1(O)C3=O |  | -15.8% [at 11.4 µM] (inactive)
COC(=O)c1c(-c2ccccc2)csc1NC(=O)CSc1ncnc2sc(C)c(C)c12 | inactive | 
CC(=O)c1cccc(NC(=O)CSCc2ccccc2)c1 | 14.1 µM (active) | 
CC(=O)N1CCC2(CC1)CCN(c1ccccn1)CC2 | inactive | 
Cc1nc2cnc(N(C)C)nc2n(C2CC2)c1=O | inactive | 
CO[C@H]1COC(=O)[C@H](C)NC(=O)C/C=C\[C@@H](C)[C@H](OC)COC(=O)[C@@H](OCc2ccccc2)/C=C\[C@@H]1C |  | 3.57% [at 11.4 µM] (inactive)
COc1ccc(CC(=O)N2CCN(c3ccc(C4=NNC(=O)CC4C)cc3)CC2)cc1 (centres undefined) | inactive | 
O=c1c(Cl)c(N2CCN(S(=O)(=O)c3ccc(F)cc3)CC2)cnn1-c1cccc(Cl)c1 | inactive | 
NN(CC(=O)O)CC(=O)O |  | -0.968% [at 11.4 µM] (inactive)
CC(=O)NCCNc1nc(-c2ccccc2C)nc2ccccc12 | 5.01 µM (active) | 
Nc1ccc(S(=O)(=O)c2ccc(NC(=O)c3cccnc3)cc2)cc1 |  | -2.49% [at 11.4 µM] (inactive)
c1ccc(-c2csc(Nc3nc(N4CCOCC4)nc(N4CCOCC4)n3)n2)cc1 | inactive | 
C=CCOc1cccc(CNn2cn[nH]c2=S)c1 | inactive | 
CS(=O)(=O)c1ccc([C@H](O)[C@H](CO)NC(=O)C(Cl)Cl)cc1 | inactive | 
O=C(O)CSc1nc2ccccc2[nH]1 |  | 9.25% [at 11.4 µM] (inactive)
Cn1cnnc1SCC(=O)n1c2ccccc2c2ccccc21 | inactive | 
O=C(Nc1cccc(Br)c1)/C(=C\c1cccnc1)NC(=O)c1ccco1 | inactive | 
O=C(N/N=C/c1ccc(O)cc1)c1csc2ccccc12 | inactive | 
